Source: PubChem (Buhrlage Lab, Dana-Farber Cancer Institute and Novartis Institutes for BioMedical Research (Cambridge, Mass))
Rows were chosen to be rich in hits. Some 12% of all compounds tested hit in one or more screens of this group.
USP30 block: inhibitors of human USP30 deubiquitinase | 5.3% of 47,000 active | purified USP30, Ub-rhodamine cleavage fluorescence | inhibition, % at 25 µM | Ubiquitin carboxyl-terminal hydrolase 30 (Homo sapiens), Q70CQ3
USP17 block: inhibitors of human USP17 deubiquitinase. Ubiquitin carboxyl-terminal hydrolase 17-like protein 5 (Homo sapiens), A8MUK1. purified USP17, Ub-rhodamine cleavage fluorescence, 3 h. inhibition, % at 50 µM. 6.5% of 47,000 active
OTUD3 block: inhibitors of human OTUD3 deubiquitinase; purified OTUD3, Ub-rhodamine fluorescence, 2 h; inhibition, % at 25 µM; 0.7% of 47,000 active
Target sequence (Q5T2D3 whole entry, looked up): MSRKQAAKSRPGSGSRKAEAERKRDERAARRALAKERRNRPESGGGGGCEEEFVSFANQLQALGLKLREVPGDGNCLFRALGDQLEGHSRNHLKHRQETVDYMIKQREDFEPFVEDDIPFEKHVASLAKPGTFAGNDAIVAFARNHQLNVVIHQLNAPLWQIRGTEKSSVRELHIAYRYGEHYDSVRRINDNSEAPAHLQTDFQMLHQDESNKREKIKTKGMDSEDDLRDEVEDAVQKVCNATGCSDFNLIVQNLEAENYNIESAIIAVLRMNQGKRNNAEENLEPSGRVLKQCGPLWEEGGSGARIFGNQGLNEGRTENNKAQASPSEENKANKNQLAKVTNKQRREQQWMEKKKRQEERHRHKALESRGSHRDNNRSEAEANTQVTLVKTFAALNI
USP28 inh: inhibitors of human USP28 deubiquitinase. AID 1645857, 2021. 3% of 47,000 active. purified USP28, Ub-rhodamine cleavage fluorescence, 30 min. inhibition, % at 25 µM. Ubiquitin carboxyl-terminal hydrolase 28 (Homo sapiens), Q96RU2
Active calls of the source: *; x = no result given. Cut-off read from the data, not from the text of the source: active = inhibition above about 30%; inactive = the rest.

SMILES	USP30 block	USP17 block	OTUD3 block	USP28 inh
O=C(Nc1nnc(-c2cccs2)o1)C(c1ccccc1)c1ccccc1	45*	19	15	14
C[C@H]1C(=O)N2CCN(S(=O)(=O)c3ccc4ccccc4c3)C[C@H]2C(=O)N1C	-4	-8	-9	-9
O=C(NCc1ccccc1)c1ccccc1OCc1ccc2c(c1)OCO2	35*	31*	19	3
C[C@H](NC(=O)c1ccc(Cl)cc1Cl)C(=O)NCc1ccco1	-2	-6	0	-5
CNc1cc(C2CCCN2C(=O)c2ccc(OC)nc2)nc(C)n1 (stereo unspecified)	9	0	2	0
CN1[C@@H](CCC(=O)N2CCN(c3ccccn3)CC2)CNC(=O)[C@@H]2[C@H]1CCN2C1CCCCC1	-2	-55	1	25
O=C(N1CCC2(CC1)CC2)C1(c2ccccc2)CCOCC1	14	3	8	4
Cc1cccc(CNC(=O)c2cc3occc3c(Nc3ccc(F)cc3)n2)c1	6	7	5	6
Cc1cc(C)c2c(n1)sc1c(=O)n(CCC(C)C)cnc12	8	9	7	1
O=C(CCc1cccnc1)N1CCCC2(CCCN2Cc2cccc(F)c2)C1 (stereo unspecified)	44*	11	-2	9
Cc1cc(Nc2ccccc2F)n2nc(-c3cccnc3)nc2n1	1	-39	1	3
CCOC(=O)c1cc(OCC(=O)Nc2ccc(C)cc2)c2cc(Cl)ccc2n1	5	19	18	2
COc1ccc(S(=O)(=O)N(CC(=O)Nc2cccnc2)c2ccc(F)cc2)cc1OC	11	6	6	14
Cc1cccc(NC(=O)CN2C(=O)CC(c3ccccc3)S(=O)(=O)c3ccccc32)c1C (stereo unspecified)	-84	51*	-7	-13
COc1cccc(-c2ocnc2C(=O)Nc2ccc(C)cc2C)c1	34*	39*	11	14
CCOC(=O)CNC(=O)CSc1nnc(-c2c[nH]c3ccccc23)n1-c1cc(OC)ccc1OC	-17	-23	-11	-15
CCn1c(COc2ccc(OC)cc2)nnc1SCc1ccccc1Cl	32*	19	20	25
COC(=O)c1sc2ccccc2c1NC(=O)c1ccc(Br)s1	19	70*	12	14
CC(=O)N(O)CCC[C@@H]1NC(=O)[C@H](CCCN(O)C(C)=O)NC1=O	-11	36*	9	19
CC(C)n1cnc2c1C(C(=O)NCc1cccnc1)N(Cc1cccnc1)CC2 (stereo unspecified)	2	-1	0	-2
O=C(Nc1ccccc1F)NC1CCCc2ccccc21 (stereo unspecified)	40*	3	0	1
COc1ccc(-n2nnc(C(=O)N3CCN(c4ccccc4Cl)CC3)n2)cc1	33*	23	24	33*
Cc1ccc(S(=O)(=O)[C@H]2CS(=O)(=O)C[C@@H]2N2CCC(C)CC2)cc1	-11	2	0	0
CCCCC/C=C/C=C/C(=O)OC1C(O)CC(c2ccc3c(c2O)C(=O)c2c(O)cc4cc(C)cc(O)c4c2C3=O)OC1C (stereo unspecified)	26	88*	25	36*
COc1ccc(-c2ncc3c(=O)n(Cc4cccnc4)c(=O)n(C)c3n2)cc1	36*	0	22	18
SMILES	USP30 block	USP17 block	OTUD3 block	USP28 inh
O=C(Nc1nc(-c2ccccc2)ns1)c1ccc2ncsc2c1	12	41*	23	9
Cc1cccc(NC(=O)Nc2nnc(CC(=O)NCc3ccccc3)s2)c1	3	73*	-1	-5
Cc1ccc2nc(CNC(=O)c3ccccc3-c3nc(-c4ccc(F)cc4)no3)[nH]c2c1	-20	78*	7	17
COC(=O)C(=O)c1c(-c2ccccc2)c(-c2ccc(OC)c(OC)c2)c2c3cc(OC)c(OC)cc3ccn12	3	4	2	-4
Cc1ccc(C)c(C(=O)Nc2ccc(C)c(S(=O)(=O)N3CCCCCC3)c2)c1	-5	-1	-1	-4
COc1ccc(CC(=O)N2CCN(c3ccc(-n4cccn4)nn3)CC2)cc1	34*	11	2	26
CC(=O)NC(Cc1ccc(C)cc1)C(=O)NC1CCN(C(=O)c2ccc(C)cc2)CC1 (stereo unspecified)	14	2	6	1
Cc1ccc(CN2CCc3nc4cc(C5CC5)[nH]n4c(=O)c3C2)s1	32*	0	11	15
CC1Oc2ccccc2C(=O)N(Cc2ccccc2)C1=O (stereo unspecified)	32*	20	22	33*
Cc1ccc(-c2nc(CNC(=O)C(C)Oc3ccccc3F)cs2)cc1 (stereo unspecified)	46*	7	19	9
CCN1C(=O)c2c(C(=O)NC(C)C)ncn2CC1(C)C(=O)NC1CCCC1 (stereo unspecified)	8	4	0	-3
